Test results reported in PubChem BioAssay.
Activity calls are given as the source filed them. Unless noted, the rule behind the calls is not given here.

Assays:
[1] = resazurin metabolic signal in HepG2 cells – cell-based, resazurin fluorescence, 24 h, PK04 Diversity Set, profiling panel (AID 1172); settings: HepG2 viability, higher = more signal
[2] = budding yeast growth changes without added modifier – OD600, strain BY4716, 24 h, basal condition, primary screen (AID 1173); settings: S. cerevisiae BY4716 growth, OD600, 24 h; higher = more signal, called active from +8 up or from −8 down
[3] = viability profiling in MM1S myeloma cells – cell-based, resazurin fluorescence, basal, 24 h, PK04 Diversity Set, profiling panel (AID 1174); settings: higher = more signal, called active from +8 up or from −8 down;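 note: MM1S multiple myeloma cell line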
[4] = target: Dihydroorotate dehydrogenase (quinone), mitochondrial (Plasmodium falciparum (isolate 3D7)) (UniProt Q08210); assay: inhibition of P. falciparum DHODH – biochemical, C-terminal His tag, absorbance 600 nm, primary screen (AID 1175); settings: PfDHODH enzyme, DCIP absorbance 600 nm; higher = more signal, called active from +8 up or from −8 down;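 note: recombinant parasite enzyme with a five histidine tag at its C terminus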
Dihydroorotate dehydrogenase (quinone), mitochondrial (Plasmodium falciparum (isolate 3D7)), sequence (Q08210 whole entry, looked up): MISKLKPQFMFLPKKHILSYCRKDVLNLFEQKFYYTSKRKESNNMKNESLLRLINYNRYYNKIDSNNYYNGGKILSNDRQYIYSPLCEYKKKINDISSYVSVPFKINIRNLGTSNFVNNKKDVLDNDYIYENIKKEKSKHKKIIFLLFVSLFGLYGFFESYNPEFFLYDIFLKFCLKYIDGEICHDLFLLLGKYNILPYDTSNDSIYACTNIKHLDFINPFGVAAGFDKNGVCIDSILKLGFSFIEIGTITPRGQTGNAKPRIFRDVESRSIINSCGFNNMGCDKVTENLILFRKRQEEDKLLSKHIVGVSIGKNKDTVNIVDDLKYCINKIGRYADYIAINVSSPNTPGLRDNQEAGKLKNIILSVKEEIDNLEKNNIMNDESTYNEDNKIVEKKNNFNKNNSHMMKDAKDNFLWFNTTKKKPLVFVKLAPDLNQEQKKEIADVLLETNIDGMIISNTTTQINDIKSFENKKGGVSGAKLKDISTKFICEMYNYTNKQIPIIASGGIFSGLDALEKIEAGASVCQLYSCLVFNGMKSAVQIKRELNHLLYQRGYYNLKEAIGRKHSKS

[5] = inhibition of PAO1 biofilm formation – strain PAO1, LB-PBS medium, absorbance 600 nm, primary screen (AID 1176); settings: P. aeruginosa PAO1 growth/biofilm, A600, 12 h; higher = more signal
[6] = growth modulation of vineyard yeast isolate – strain RM11-1a, OD600, basal, 24 h, primary screen (AID 1177);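 note: cultures grown under basal conditions with no added stressor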; settings: S. cerevisiae RM11-1a growth, OD600, 24 h; higher = more signal, called active from +8 up or from −8 down
[7] = growth of efflux-deficient E. coli DRC39 – strain DRC39, OD650, 24 h, E. coli filamentation inducers, primary screen (AID 1178);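 note: growth measured as culture turbidity by optical density at 650 nm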; settings: E. coli DRC39 acrAB, higher = more signal, called active from +8 up or from −8 down
[8] = growth of efflux-deficient E. coli DRC39 – strain DRC39, OD650, 48 h, E. coli filamentation inducers, primary screen (AID 1179);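 note: screen aims at cell division blockers that make cells filament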; settings: E. coli DRC39 delta-acrAB growth, higher = more signal, called active from +8 up or from −8 down
[9] = viability profiling in RPMI8226 myeloma cells – cell-based, resazurin fluorescence, basal, 24 h, PK04 Diversity Set, profiling panel (AID 1180); settings: higher = more signal;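 note: RPMI8826 multiple myeloma cell line at 5000 cells per well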
[10] = target: E3 ubiquitin-protein ligase XIAP (Homo sapiens) (UniProt P98170); assay: small molecules binding XIAP protein – biophysical, small-molecule microarray, fluorescence 635 nm, primary screen (AID 1181); settings: higher = more signal;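 note: score merges 667 nm emission and signal to noise over triplicate slides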
E3 ubiquitin-protein ligase XIAP (Homo sapiens), sequence (P98170 whole entry, looked up, the tested form may be a part): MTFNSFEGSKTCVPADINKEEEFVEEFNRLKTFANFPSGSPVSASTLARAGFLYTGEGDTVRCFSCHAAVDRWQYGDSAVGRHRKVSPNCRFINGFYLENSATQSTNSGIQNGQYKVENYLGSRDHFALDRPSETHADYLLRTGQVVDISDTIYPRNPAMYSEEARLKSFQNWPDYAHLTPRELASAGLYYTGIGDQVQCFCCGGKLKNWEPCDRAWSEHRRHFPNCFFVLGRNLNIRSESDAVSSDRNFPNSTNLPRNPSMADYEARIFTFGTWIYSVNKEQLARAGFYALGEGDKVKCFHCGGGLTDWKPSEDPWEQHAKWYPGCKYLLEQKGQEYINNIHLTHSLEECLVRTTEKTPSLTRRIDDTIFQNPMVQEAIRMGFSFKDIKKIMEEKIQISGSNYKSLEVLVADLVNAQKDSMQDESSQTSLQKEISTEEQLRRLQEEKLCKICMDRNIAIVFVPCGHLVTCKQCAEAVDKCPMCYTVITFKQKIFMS

[11] = test system: XIP peptide (Xip251-270) binding; assay: XIP fragment 251-270 binding compounds – biochemical, small-molecule microarray, fluorescence 635/667 nm, 0.1 µg/mL protein, primary screen (AID 1182); settings: fluorescent protein binding, 635 nm, higher = more signal, called active from +8 up or from −8 down
XIP peptide (Xip251-270) = assay: compounds binding XIP fragment 251-270 – biochemical, small-molecule microarray, fluorescence 635/667 nm, 0.5 µg/mL protein, primary screen (AID 1183); settings: fluorescence 635 nm, higher = more signal
[12] = blood-stage malaria parasite viability loss – strain 3D7, DAPI fluorescence, 100 nL, primary screen (AID 1184);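 note: parasites grown inside human red blood cells in medium with human serum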; settings: P. falciparum 3D7 growth, 3 d, higher = more signal
[13] = target: Homeobox protein Hox-A13 (Mus musculus) (UniProt Q62424); assay: disruptors of Hoxa13 oligonucleotide interaction – biochemical, fluorescence polarization, labeled oligonucleotide, primary screen (AID 1185); settings: Hoxa13:DNA binding, 15 min, higher = more signal, called active from +8 up or from −8 down
Homeobox protein Hox-A13 (Mus musculus), sequence (Q62424 whole entry, looked up): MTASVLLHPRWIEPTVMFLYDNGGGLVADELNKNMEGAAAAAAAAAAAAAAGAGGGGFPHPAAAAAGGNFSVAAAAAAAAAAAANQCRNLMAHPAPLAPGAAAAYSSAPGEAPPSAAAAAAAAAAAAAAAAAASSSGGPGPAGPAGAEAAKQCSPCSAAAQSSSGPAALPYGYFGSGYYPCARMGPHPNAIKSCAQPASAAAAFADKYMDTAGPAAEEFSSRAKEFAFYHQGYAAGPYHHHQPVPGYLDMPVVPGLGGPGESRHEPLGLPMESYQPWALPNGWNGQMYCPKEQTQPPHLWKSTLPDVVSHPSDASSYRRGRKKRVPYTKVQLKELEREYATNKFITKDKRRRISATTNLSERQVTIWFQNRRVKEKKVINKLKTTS

[14] = blockers of DNA damage checkpoint Chk1 activation – imaging, HeLa, hydroxyurea, phospho-Chk1 antibody, percent positive cells, primary screen (AID 1186); settings: hydroxyurea-induced phospho-Chk1 immunofluorescence imaging, higher = more signal
[15] = blockers of DNA damage checkpoint Chk1 activation – imaging, HeLa, hydroxyurea, phospho-Chk1 nuclear intensity, primary screen (AID 1187); settings: hydroxyurea-induced phospho-Chk1 immunofluorescence imaging, higher = more signal

SMILES | z-score [1] | z-score [2] | z-score [3] | composite z-score [4] | z-score [5] | z-score [6] | z-score [7] | z-score [8] | z-score [9] | composite z-score [10] | composite z-score [11] | composite z-score (XIP peptide (Xip251-270)) | z-score [12] | z-score [13] | z-score [14] | z-score [15]
CN(C)C(=O)[C@@]1(CCC(=O)OC(C)(C)C)COC(c2ccc(OCCCO)cc2)=N1 | 0.791 | -0.874 (inactive) | 0.265 (inactive) | -0.883 (inactive) | -0.512 (inactive) | -0.0602 (inactive) | 0.115 (inactive) | 0.465 (inactive) | -0.195 | -0.0559 | 0.9 (inactive) | 0.846 | 0.388 | -3.81 (inactive) | -0.0526 (inactive) | 0.337 (inactive)
COC(=O)[C@]1(Cc2ccccc2N=[N+]=[N-])N=C(c2ccc(OCCCO)cc2)O[C@@H]1c1ccccc1 | -6.11 | -1.69 (inactive) | -8.86 (active) | 0.106 (inactive) | 0.783 (inactive) | 1.53 (inactive) | 2.06 (inactive) | 1.55 (inactive) | -7.19 | 0.007 | 0.857 (inactive) | 0.797 | -1.44 | -2.09 (inactive) | -0.88 (inactive) | -1.26 (inactive)
COC(=O)c1ccc(OC)c(/C=C\CC(CCc2ccccc2)OC(C)=O)c1 (centres undefined) | -0.928 | -0.527 (inactive) | -0.0834 (inactive) | -0.162 (inactive) | -0.131 (inactive) | -0.424 (inactive) | 0.0214 (inactive) | -0.238 (inactive) | 0.271 | -0.253 | -0.521 (inactive) | -0.187 | 0.522 | -1.15 (inactive) | 0.177 (inactive) | 0.453 (inactive)
C=CCOc1ccc([C@@H]2CC=C(C(=O)OCC)[C@H](c3cccc(Br)c3)N2S(=O)(=O)c2ccc(C)cc2)cc1 | -0.696 | 0.465 (inactive) | 0.262 (inactive) | -1.92 (inactive) | 0.285 (inactive) | -0.897 (inactive) | -0.273 (inactive) | 1.05 (inactive) | -0.155 | -0.258 | -0.355 (inactive) | -0.498 | -1.94 | 0.422 (inactive) | -0.0778 (inactive) | 0.295 (inactive)
O=C1c2ccccc2[C@](Cc2ccccc2I)(C(=O)NCC(F)(F)F)[C@H](c2ccc(CO)cc2)N1Cc1ccccc1 | 0.846 | -0.895 (inactive) | -0.277 (inactive) | -0.537 (inactive) | -0.0344 (inactive) | 0.0123 (inactive) | 0.496 (inactive) | 1.07 (inactive) | 0.675 | -0.0962 | 0.164 (inactive) | 0.647 | -0.945 | -4.04 (inactive) | -0.25 (inactive) | -0.634 (inactive)
CCOC(=O)C1=CC[C@@H](c2cccc(Br)c2)N(S(=O)(=O)c2ccc(C)cc2)[C@H]1c1ccc([N+](=O)[O-])cc1 | 0.157 | 0.25 (inactive) | -0.343 (inactive) | -1.26 (inactive) | 0.449 (inactive) | -0.403 (inactive) | -0.837 (inactive) | -0.0589 (inactive) | -1.14 | -0.27 | 0.422 (inactive) | 0.707 | -1.92 | 4.18 (inactive) | 0.476 (inactive) | 0.508 (inactive)
C[N+](C)(C)CCCC[C@@H]1NC(=O)[C@@H]2C[C@H](C(=O)NCCCCCNC(=O)CS)[C@H](c3cccc(OCCO)c3)N2C1=O | 0.839 | -0.385 (inactive) | 0.223 (inactive) | 1.09 (inactive) | -0.199 (inactive) | 0.342 (inactive) | 0.461 (inactive) | 0.983 (inactive) | 0.228 | -0.0562 | 0.17 (inactive) | -0.0808 | 0.0793 | -3.31 (inactive) | -0.209 (inactive) | -0.123 (inactive)
CN1C(=O)C2C=CC(C(O)C3CCCCC3)N(N(c3ccccc3)c3ccccc3)C2C1=O (centres undefined) | -0.11 | 0.495 (inactive) | -1.54 (inactive) | -0.15 (inactive) | 0.571 (inactive) | 0.0139 (inactive) | -0.881 (inactive) | -0.121 (inactive) | -1.54 | 0.264 | -0.119 (inactive) | 0.63 | 0.721 | -4.01 (inactive) | 0.74 (inactive) | -0.024 (inactive)
O=C1O[C@@H](c2ccccc2)[C@@H](c2ccccc2)N2[C@@H](c3ccc(O)cc3)[C@]3(C(=O)Nc4ccc(C#CC5=CCCCC5)cc43)[C@@H](C(=O)Nc3nc4ccccc4s3)[C@H]12 | 0.235 | -0.826 (inactive) | -0.139 (inactive) | -0.504 (inactive) | 2.14 (inactive) | 0.137 (inactive) | 0.591 (inactive) | 0.986 (inactive) | -0.595 | -0.0925 | 0.433 (inactive) | 0.708 | -0.775 | 3.56 (inactive) | -0.315 (inactive) | -0.363 (inactive)
O=C1C2C=CC(C(O)c3ccc(Br)cc3)N(Nc3ccccc3)C2C(=O)N1c1ccccc1 (centres undefined) | -0.69 | -3.48 (inactive) | -1.95 (inactive) | 1.02 (inactive) | 1.22 (inactive) | 0.501 (inactive) | -0.387 (inactive) | -0.604 (inactive) | -1.48 | 0.184 | 0.65 (inactive) | 0.324 | -0.18 | -3.62 (inactive) | 0.348 (inactive) | 0.453 (inactive)
CCCNC(=O)[C@@]1(Sc2ccc(C)cc2)CC(=O)N(Cc2ccccc2)[C@@H]1c1ccc(CO)cc1I | -0.38 | -2.59 (inactive) | -3.26 (inactive) | -11.5 (active) | 1.14 (inactive) | -0.598 (inactive) | 0.214 (inactive) | 0.0547 (inactive) | -2.81 | 0.0471 | 0.334 (inactive) | 0.889 | 0.179 | -2.54 (inactive) | 0.264 (inactive) | 0.372 (inactive)
CN(C)CCCCNC(=O)[C@H]1C[C@H]2C(=O)N[C@@H](CCCC[N+](C)(C)C)C(=O)N2[C@H]1c1cccc(OCCO)c1 | 0.49 | 0.168 (inactive) | 0.505 (inactive) | -0.119 (inactive) | 1.06 (inactive) | -0.557 (inactive) | -0.163 (inactive) | -0.853 (inactive) | -0.0588 | -0.243 | 1.42 (inactive) | 0.689 | -0.0344 | -3.83 (inactive) | -0.0589 (inactive) | -0.216 (inactive)
COc1ccc([Si](C)(C)[C@@H]2[C@@H](CC(=O)N3Cc4ccccc4C[C@H]3CO)O[C@]3(C(=O)N(Cc4cccc(N5CCCCC5=O)c4)c4ccccc43)[C@H]2C)cc1 | -1.16 | 0.0062 (inactive) | -3.09 (inactive) | -1.02 (inactive) | 0.331 (inactive) | 1.98 (inactive) | -0.453 (inactive) | -0.878 (inactive) | -2.15 | -0.148 | 1.63 (inactive) | 0.737 | -2.91 | -2.57 (inactive) | -0.559 (inactive) | -0.304 (inactive)
O=C(Nc1cc(Br)ccc1C(=O)NCc1cccc(O)c1)c1ccccc1 | -1.11 | -0.887 (inactive) | -0.407 (inactive) | 0.591 (inactive) | 0.034 (inactive) | 0.659 (inactive) | 1.45 (inactive) | 1.06 (inactive) | -0.565 | 0.41 | 2.11 (inactive) | 0.597 | -0.64 | -0.429 (inactive) | 0.0071 (inactive) | -0.27 (inactive)
COCCOC(=O)N1C(=O)[C@@]2(c3cc(C#CCCO)ccc31)[C@H](C(=O)N1CCc3cc(OC)c(OC)cc3C1)[C@H]1C(=O)O[C@H](c3ccccc3)[C@H](c3ccccc3)N1[C@@H]2c1ccc(OCCO)cc1 | 1.36 | 0.543 (inactive) | 0.665 (inactive) | -1.45 (inactive) | 2.19 (inactive) | 0.0817 (inactive) | 0.443 (inactive) | 1.75 (inactive) | 0.152 | -0.0412 | -0.608 (inactive) | 0.726 | -2.14 | 3.13 (inactive) | -0.148 (inactive) | -0.0047 (inactive)
COc1ccc([Si](C)(C)[C@H]2[C@H](CCn3cc(CCO)nn3)O[C@@]3(C(=O)N(Cc4cccc(N5C(=O)c6cccc7cccc5c67)c4)c4ccccc43)[C@@H]2C)cc1 | -2.74 | 0.425 (inactive) | -6.02 (inactive) | -0.455 (inactive) | 1.76 (inactive) | 2.16 (inactive) | 2.38 (inactive) | 1.74 (inactive) | -5.82 | 0.235 | 0.979 (inactive) | 0.697 | -2.55 | -2.56 (inactive) | -0.854 (inactive) | 0.0226 (inactive)
C=C[C@H](C)[C@H](OC(=O)Nc1ccc(SC)cc1)c1ccc(O)c2ccccc12 | -1.13 | -18.5 (active) | -3.69 (inactive) | -2.47 (inactive) | 0.802 (inactive) | -3.62 (inactive) | -1.46 (inactive) | -1.6 (inactive) | -2.55 | 0.0528 | 0.273 (inactive) | 0.151 | -0.243 | -5.27 (inactive) | -0.08 (inactive) | -0.437 (inactive)
O=[N+]([O-])c1ccc(C[n+]2ccc(-c3ccc(CO)cc3)cc2)o1 | -0.216 | -5.16 (inactive) | -0.979 (inactive) | -1.94 (inactive) | 0.503 (inactive) | -0.0644 (inactive) | -1.11 (inactive) | -0.495 (inactive) | -0.904 | -0.0047 | 0.406 (inactive) | 0.905 | -1.29 | -3.8 (inactive) | 0.137 (inactive) | 0.657 (inactive)
COC(=O)[C@@]1(Cc2ccc(OC)cc2)[C@H]2c3cc(C(=O)N(C)C)n(CCF)c3C[C@H]2CN1C(=O)c1ccccc1 | 0.586 | 2 (inactive) | -0.386 (inactive) | 0.343 (inactive) | -0.278 (inactive) | 0.177 (inactive) | 0.471 (inactive) | -0.143 (inactive) | -0.102 | -0.0592 | 0.0026 (inactive) | 0.449 | -1.65 | -3.59 (inactive) | 0.326 (inactive) | -0.241 (inactive)
